Sampled rows, rich in hits. Any-hit rate of the full collection: about 2%.
CHT PAM: allosteric activators of human choline transporter CHT; Q9GZV3; CHT-expressing cells, membrane potential dye, choline EC20; hits give high values; LV-AA mutant CHT in HEK293 cells; B-score at 10 µM; 310,000 tested, 0.49% active; AID 488977;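 active = initial fluorescence not abnormally high and integrated response B-score, plate-corrected, over 3 SD above library mean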
CHT block: human CHT choline transport inhibition; AID 488975; B-score at 10 µM; 310,000 tested, 0.86% active; CHT-expressing cells, membrane potential dye, choline response; hits give low values; Q9GZV3;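 active = B-score over 3 SD under the library average, and starting fluorescence ratio not unusually high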;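 also: choline stimulus applied at its EC90 after an EC20 pre-addition; B-score computed on integrated fluorescence ratio after choline addition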
PGE2 EP2 inh: inhibitors of human EP2 prostaglandin E2 receptor; P43116; C6 glioma cells expressing human EP2, cAMP TR-FRET; cells stimulated with saturating PGE2; inhibition, % at 25 µM; 260,000 tested, 0.52% active; AID 1422;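 active = percent inhibition above 40 after rounding to a whole number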;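 also: rat C6 glioma host cells with rolipram phosphodiesterase inhibitor present; the protocol text gives 20 µM as final concentration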
Target sequence (P43116 whole entry, looked up): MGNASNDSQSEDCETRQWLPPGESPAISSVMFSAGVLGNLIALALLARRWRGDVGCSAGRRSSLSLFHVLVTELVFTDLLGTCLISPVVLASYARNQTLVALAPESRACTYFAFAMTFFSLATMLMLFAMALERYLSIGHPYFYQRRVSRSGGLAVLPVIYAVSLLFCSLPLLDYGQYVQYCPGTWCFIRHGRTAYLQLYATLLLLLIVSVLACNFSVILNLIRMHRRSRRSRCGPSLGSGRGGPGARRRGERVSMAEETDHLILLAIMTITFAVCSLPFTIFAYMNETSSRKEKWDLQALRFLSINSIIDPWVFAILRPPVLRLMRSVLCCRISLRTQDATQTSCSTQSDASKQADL
EP2 mod: EP2 receptor (human) modulation; P43116; EP2-expressing cells, cAMP HTRF FRET, PGE2 co-stimulation; induction, % at 25 µM; 260,000 tested, 0.83% active;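 active = compounds whose cAMP rise, as percent of the full-agonist control response, exceeds 60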;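 also: rat C6 glioma line stably carrying human EP2 under a CMV promoter; the protocol text gives 20 µM as final concentration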
CHT inh conf: human CHT inhibition, confirmatory screen. shares compounds with CHT block. 2,400 tested, 70% active. AID 493221. CHT activity remaining % of control (hits give low values), % at 10 µM. CHT-expressing cells, choline membrane potential dye; LV-to-AA substituted CHT, HEK293 cells;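 active = choline transporter activity left, mean of duplicates at 10 µM, below buffer-only control mean minus 3 SD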;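 also: depolarization triggered by choline at its EC90 following an EC20 pre-addition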
HEK293 CHT ctr: counter-screen for CHT inhibitors: effect in parental HEK293 cells; shares compounds with CHT block; 2,400 tested, 4% active; AID 493222; membrane potential dye, choline response; active = decrease or increase beyond buffer ±3SD; membrane potential ratio readout (active if shifted either direction beyond buffer ±3SD; no single direction) at 10 µM;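 also: parental cells lack the transporter so any hit is non-specific; ratio is peak minus trough fluorescence over baseline after EC90 choline challenge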
Numbers stand for hits.

What do the screens show for `CCOc1cc(/C=C\c2nc(O)c([N+](=O)[O-])c(=O)[nH]2)ccc1OCc1ccccc1`?
PGE2 EP2 inh: inactive; EP2 mod: inactive

What do the screens show for `Cc1ccc(SCC2=NN(c3nc(C)cc(C)n3)C(=O)C2)cc1`?
CHT PAM: inactive; CHT block: -6.46; PGE2 EP2 inh: inactive; EP2 mod: inactive; CHT inh conf: 23.4%; HEK293 CHT ctr: inactive

Results for COc1ccc(C2(NCc3ccccc3OCc3ccccn3)CC2)cc1 ?
PGE2 EP2 inh: inactive; EP2 mod: inactive

What do the screens show for `C=CCn1c(NC(=O)c2ccccc2Cl)c(C#N)c2nc3ccccc3nc21`?
CHT PAM: inactive; CHT block: -5.8; PGE2 EP2 inh: inactive; EP2 mod: inactive; CHT inh conf: inactive; HEK293 CHT ctr: inactive

Results for CCn1c2cc(C)sc2c2cnn(CC(=O)N3CCOCC3)c(=O)c21 ?
EP2 mod: inactive

How did CCCn1c(C)cc(=O)c2cc(NC(=O)c3ccccn3)ccc21 do in these assays?
CHT PAM: inactive; CHT block: -5.1; PGE2 EP2 inh: inactive; EP2 mod: inactive; CHT inh conf: 52.9%; HEK293 CHT ctr: 2.79

How did CCOCCn1c(NCc2ccc(OC)cc2)nc2c1c(=O)[nH]c(=O)n2C do in these assays?
PGE2 EP2 inh: inactive; EP2 mod: inactive

How did S=C(NCc1ccccn1)Nc1ccc(Br)cc1Cl do in these assays?
CHT PAM: inactive; CHT block: -6.4; PGE2 EP2 inh: inactive; EP2 mod: inactive; CHT inh conf: 38%; HEK293 CHT ctr: inactive

What do the screens show for `Cc1noc(NS(=O)(=O)c2ccc(NC(=O)c3oc4ccc(Cl)cc4c3C)cc2)c1C`?
CHT PAM: inactive; CHT block: -5.59; CHT inh conf: 59.4%; HEK293 CHT ctr: inactive

Results for Cc1cc2ccccc2n2c(SCC(=O)Nc3nc4c(s3)CCCC4)nnc12 ?
PGE2 EP2 inh: inactive; EP2 mod: inactive

Results for CC(=O)N1CCN(c2c3c(nc4cc(-c5cccc(F)c5)nn24)CCCC3)CC1 ?
PGE2 EP2 inh: inactive; EP2 mod: inactive

Results for CS(=O)(=O)N1CCN(c2ccc(NC(=O)c3ccc(F)cc3)cc2)CC1 ?
PGE2 EP2 inh: inactive; EP2 mod: inactive

How did Cc1cccc(C(=O)Nc2sc(-c3ccccc3)cc2C(=O)O)c1 do in these assays?
CHT PAM: inactive; CHT block: -6.33; PGE2 EP2 inh: inactive; EP2 mod: inactive; CHT inh conf: 52.8%; HEK293 CHT ctr: inactive

What do the screens show for `Nc1nc(Nc2cccc(Cl)c2)nc(NCc2ccco2)c1[N+](=O)[O-]`?
CHT PAM: inactive; CHT block: inactive; PGE2 EP2 inh: inactive; EP2 mod: inactive

Results for COc1ccccc1OCC(=O)NCCS(=O)(=O)N1CCN(c2ccccc2)CC1 ?
CHT PAM: inactive; CHT block: -6.9; CHT inh conf: 58%; HEK293 CHT ctr: inactive

What do the screens show for `CC1CCCCC1NC(=O)c1ccc(S(=O)(=O)NCC2CCCO2)cc1` (stereo unspecified)?
CHT PAM: inactive; CHT block: -11.9; PGE2 EP2 inh: inactive; EP2 mod: inactive; CHT inh conf: 11.1%; HEK293 CHT ctr: inactive

How did CN1CCN(C(=O)c2ccccc2NC(=O)c2sc3ccccc3c2Cl)CC1 do in these assays?
CHT PAM: inactive; CHT block: inactive

What do the screens show for `O=C(Nc1c(C(=O)N2CCC(N3CCCCC3)CC2)oc2ccccc12)c1ccc(F)cc1`?
CHT PAM: inactive; CHT block: -13; CHT inh conf: 0.9%; HEK293 CHT ctr: inactive

What do the screens show for `CC(C)(C)C(=O)Oc1cccc(Nc2ncnc3ccccc23)c1`?
CHT PAM: inactive; CHT block: -5.01; PGE2 EP2 inh: inactive; EP2 mod: inactive; CHT inh conf: 61.2%; HEK293 CHT ctr: inactive

How did O=C(CC1CCCC1)N1CCC[C@H](Cn2nc(-c3cccs3)ccc2=O)C1 do in these assays?
EP2 mod: inactive

Results for COc1ccccc1C(=O)Nc1ccc(C(=O)c2ccccc2)cc1 ?
CHT PAM: inactive; CHT block: -6.5; PGE2 EP2 inh: inactive; EP2 mod: inactive; CHT inh conf: inactive; HEK293 CHT ctr: inactive

How did NC(=O)c1cccc2c3c([nH]c12)CCCC3 do in these assays?
CHT PAM: inactive; CHT block: inactive; PGE2 EP2 inh: inactive; EP2 mod: inactive

Results for Cc1ccc(NC(=O)CN(C)C(=O)COC(=O)CNS(=O)(=O)c2ccc(Br)cc2Cl)cc1 ?
CHT PAM: inactive; CHT block: -6.27; CHT inh conf: 66.5%; HEK293 CHT ctr: inactive

How did CCC(CC)c1nnc(NC(=O)c2c(C)nn(Cc3ccccc3Cl)c2C)s1 do in these assays?
CHT PAM: inactive; CHT block: -5.07; PGE2 EP2 inh: inactive; EP2 mod: inactive; CHT inh conf: inactive; HEK293 CHT ctr: inactive

What do the screens show for `CCc1ccc(NC(=O)CSc2nccc(=O)[nH]2)cc1`?
PGE2 EP2 inh: inactive; EP2 mod: inactive

How did O=C(O)c1ccccc1NS(=O)(=O)c1cccc(-n2sc3ccccc3c2=O)c1 do in these assays?
CHT PAM: inactive; CHT block: -6.4; CHT inh conf: 22%; HEK293 CHT ctr: inactive

Results for CC1CCN(CCNC(=O)C2CCCN(c3ncnc4c3nc3n4CCCCC3)C2)CC1 (stereo unspecified) ?
CHT PAM: inactive; CHT block: -10.5; CHT inh conf: 32.1%; HEK293 CHT ctr: inactive

Results for CCOC(=O)c1ccc(NC(=S)NNC(=O)C2(C)CC2(Cl)Cl)cc1 (stereo unspecified) ?
CHT PAM: inactive; CHT block: -6.68; PGE2 EP2 inh: inactive; EP2 mod: inactive; CHT inh conf: inactive; HEK293 CHT ctr: inactive

How did O=c1c(-c2ccccc2)c[nH]n1-c1cccc([N+](=O)[O-])c1 do in these assays?
CHT PAM: inactive; CHT block: -6.2; PGE2 EP2 inh: inactive; EP2 mod: inactive; CHT inh conf: 45%; HEK293 CHT ctr: inactive

Results for CCCOc1ccc(C(=O)NNC(=S)NC(=O)c2ccccc2)cc1 ?
CHT PAM: inactive; CHT block: -6.58; CHT inh conf: 55.1%; HEK293 CHT ctr: inactive

What do the screens show for `Cc1csc(N/N=C/c2ccc(O)c([N+](=O)[O-])c2)n1`?
CHT PAM: inactive; CHT block: inactive; PGE2 EP2 inh: inactive; EP2 mod: inactive

Results for Cc1n[nH]c(=S)c2nn(-c3ccccc3)c(C)c12 ?
EP2 mod: inactive

How did COc1ccc(S(=O)(=O)N2CCN(C(=O)c3cc4c(C)nn(-c5ccccc5)c4s3)CC2)cc1 do in these assays?
PGE2 EP2 inh: inactive; EP2 mod: inactive

Assay outcomes from PubChem BioAssay.
